The record followed here is PubChem BioAssay (NCATS).

The target in experiment [1] is Cytochrome P450 1A2 (Homo sapiens) (UniProt P05177). Kind of experiment: p450-cyp1a2 (AID 410; calls by dose curve; note: potency is the fitted concentration of half-maximal effect;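 for activity change, negative = inhibition: -100% = full effect of reference inhibitor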). Summed up: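 Read-out is luminescence from luciferin produced by CYP1A2 demethylation of Luciferin-ME (100uM, at Km). Detection reagent stopped the 60 min NADPH-dependent reaction; signals were normalized to 57 uM furafylline.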
Experiment [2] has as its target Mitogen-activated protein kinase 10 (Mus musculus) (UniProt Q61831). Kind of experiment: JNK3 AlphaScreen Assay (AID 530).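 Note: kinase came from lysate of stimulated human HepG2 cells; signal reports phosphorylation of biotinylated GST-cJun 1-79 at Ser73 with 10 µM ATP; % is set by controls: 0 for no effect and ±100 for the full control effect.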 Summed up:
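Biotinylated GST-cJun(1-79) served as substrate for JNK3 in HepG2 lysates stimulated with IL-1beta and TNF-alpha. ATP was 10 uM final, pH 7.6. Ser73 phosphorylation was quantified by AlphaScreen (680 nm excitation).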
A general note: Bead proximity is the source of the signal in Alpha formats.

A short description of experiment [3]: AP1 Signaling Pathway (AID 357).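 Note: ME-180 reporter cells stimulated with EGF at its EC50 level; % is set by controls: 0 for no effect and ±100 for the full control effect.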 Summed up: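 First, ME-180 AP-1-bla cells were cultured overnight at 37 °C in low-serum Opti-MEM. Next, titrated compounds with EC50 EGF were incubated 5 hours. Finally, CCF4 was added for 2.5 hours and the 460/530 nm ratio recorded.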
The nature of experiment [4]: NFAT Signaling Pathway (AID 444).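 Note: carbachol stimulus at about its EC50 of 1 µM final; % is set by controls: 0 for no effect and ±100 for the full control effect.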 The settings on record: Jurkat NFAT-bla M1, carbachol, beta-lactamase ratio, 5 h; at 17.2 µM (top of the series) unless noted. Summed up:
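Jurkat cells carrying an NFAT-driven β-lactamase reporter and co-transfected muscarinic M1 receptor were treated with compound plus carbachol (1 uM final, an EC50 level) for 5 h at 37 °C. CCF4 loading followed for 1 h at RT; 460/530 nm ratio gave %activity.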

Experiment [5] can be described thus: Stat Signaling Pathway (AID 446).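 Note: ME-180 cervical cancer cells given 40 pM IL-6 alongside compound; SIE-controlled beta-lactamase reporter measured as 460/530 nm FRET emission ratio; % is set by controls: 0 for no effect and ±100 for the full control effect.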 Summed up:
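Emission at 460 and 530 nm (excitation 405 nm) reports SIE-controlled beta-lactamase in ME-180 cells. Cells received compound with 40 pM IL-6 for 5 hrs at 37 C; data scaled between 300 pM IL-6 and 125 nM JAK-inhibitor controls.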

Experiment [6] addresses Glucocorticoid receptor (Homo sapiens) (UniProt P04150). Kind of experiment: GR-GFP Redistribution (AID 450;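 active = compounds whose dose series gives a full or clear partial fitted curve of increased nuclear translocation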; note: potency is the fitted concentration of half-maximal effect). To be noted: U2OS GR-GFP nuclear translocation, laser cytometry, 2 h.
Experiment [7] shares this target. Kind of experiment: GR-EFC Redistribution (AID 451; calls by dose curve; note: potency is the fitted concentration of half-maximal effect). To be noted: CHO-K1 GR-EFC translocation, beta-gal luminescence, 2 h. Summed up: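 CHO-K1 cells stably expressing nuclear-localized β-gal enzyme acceptor and GR fused C-terminally to the enzyme donor fragment; ligand-driven nuclear translocation restores β-gal by complementation. Compounds titrated up to 46 uM final, 2 h at 37 °C; luminescence read.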

A short description of experiment [8]: Cell Viability - BJ (AID 421; calls by dose curve;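 note: potency is the fitted concentration of half-maximal effect; cells exposed to compound for 40 hours at 37 °C before readout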). The settings on record: BJ fibroblast viability, qHTS. Summed up:
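Cytotoxicity in human BJ foreskin fibroblasts is scored as loss of cellular ATP after a 40-hour exposure, measured by luciferase luminescence. Controls are DMSO and 100 uM tamoxifen.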
(qHTS replaces the single test concentration by a dilution series.)

The nature of experiment [9]: Cell Viability - Jurkat (AID 426;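 active = dose-dependent loss of cell ATP signal giving a full or clear fitted curve, ranked by lower potency value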;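 note: potency is the fitted concentration of half-maximal effect; cells exposed to compound for 40 hours at 37 °C before ATP read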). The settings on record: qHTS. Summed up: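 Cytotoxicity was scored as loss of cellular ATP, measured by luciferase-based luminescence, in Jurkat clone E6-1 cells after 40 h compound treatment; tamoxifen and doxorubicin served as positive controls.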
Experiment [10] in a line: Cell Viability - Hek293 (AID 427;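 active = compounds whose dose-response curve shows a full or clear partial loss of cell viability, called from curve shape rather than a numeric limit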;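 note: potency is the fitted concentration of half-maximal effect; cells exposed to compound for 40 hours at 37 °C before reading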). To be noted: qHTS. Summed up: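 qHTS, human embryonic kidney (adenovirus-transformed) cells; 40 hr cpd, 37 °C; CellTiter-Glo ATP luminescence. Norm: DMSO = 0, 100 uM tamoxifen = 100% inhibition. Hill-fit AC50.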
Experiment [11] in a line: Cell Viability - HepG2 (AID 433; calls by dose curve; note: potency is the fitted concentration of half-maximal effect). The settings on record: qHTS. Summed up:
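Read-out is luciferase-based quantitation of cellular ATP as a measure of viable HepG2 cells after 40 h treatment at 37 °C. Signal decrease is scaled between DMSO-only and 100 uM tamoxifen controls, with AC50 fitted by the Hill equation.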

Experiment [12] can be described thus: Cell Viability - MRC5 (AID 434; calls by dose curve;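 note: potency is the fitted concentration of half-maximal effect; cells exposed to compound for 40 hours at 37 °C; potency reflects cytotoxicity seen as loss of intracellular ATP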). The settings on record: MRC5 lung fibroblast viability, qHTS. Summed up:
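Decrease in intracellular ATP, quantified by luciferase light output, reflects compound toxicity toward MRC5 cells exposed for 40 hr in complete culture medium. Concentration-response curves, scaled between DMSO and 100 uM tamoxifen, gave AC50 values.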

Experiment [13] in a line: Cell Viability - SK-N-SH (AID 435; calls by dose curve;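 note: potency is the fitted concentration of half-maximal effect; compound exposure lasted 40 h at 37 °C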). To be noted: SK-N-SH neuroblastoma cell viability qHTS. Summed up:
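Luminescent ATP signal served as the viability read-out after 40 hours of compound treatment of human neuroblastoma SK-N-SH cells. Concentration-response data, scaled between DMSO and 100 uM tamoxifen, gave AC50 values by standard Hill modeling.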

Experiment [14] is described as follows: Cell Viability - N2a (AID 540; active = well fitted curve in the direction sought with a large enough effect; an effect the other way counts as inactive or inconclusive;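 note: cells exposed to compound for 40 h at 37 °C; plate controls were DMSO alone for no effect and tamoxifen control for full effect; nearly all actives have a fitted effect of over 45% in size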). To be noted: N2a mouse neuroblastoma cell viability; at 92.2 µM (top of the series). Summed up: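 In this qHTS cytotoxicity screen, ATP-dependent luciferase luminescence reports viable N2a cells after a 40 hr compound exposure in complete culture medium. Potencies are AC50 values from standard Hill equation fits.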
A short description of experiment [15]: Cell Viability - NIH 3T3 (AID 541; active = well fitted curve in the direction sought with a large enough effect; an effect the other way counts as inactive or inconclusive; note: nearly all actives have a fitted effect of over 25% in size; note: potency is the fitted concentration of half-maximal effect;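 for activity change, negative = cytotoxicity: plate controls were DMSO alone for no effect and tamoxifen positive control for full effect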). The settings on record: NIH 3T3 cell viability, qHTS; activity change, negative = cytotoxicity: at 92.2 µM (top of the series). Summed up: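 In this cytotoxicity screen, acute toxicity is scored as an ATP drop measured by CellTiter-Glo in NIH 3T3 fibroblasts following a 40 hr, 37 °C incubation with compound.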
A short description of experiment [16]: Cell Viability - HUV-EC-C (AID 542; active = well fitted curve in the direction sought with a large enough effect; an effect the other way counts as inactive or inconclusive; note: % is set by controls: 0 for no effect and ±100 for the full control effect; nearly all actives have a fitted effect of over 35% in size). Summed up: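 Concentration-dependent ATP loss in HUV-EC-C cells is the measure. Exposure lasts 40 hr at 37 °C; luminescence follows CellTiter-Glo addition, and Hill fits give AC50.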
A short description of experiment [17]: Cell Viability - H-4-II-E (AID 543; active = well fitted curve in the direction sought with a large enough effect; an effect the other way counts as inactive or inconclusive; note: nearly all actives have a fitted effect of over 35% in size; note: potency is the fitted concentration of half-maximal effect). Summed up: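 AC50 from Hill-modelled qHTS concentration-response curves. H-4-II-E rat hepatoma cells in complete medium, 40 hr exposure at 37 °C, viability by CellTiter-Glo ATP luminescence.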
Experiment [18] in a line: Cell Viability - SH-SY5Y (AID 544; active = well fitted curve in the direction sought with a large enough effect; an effect the other way counts as inactive or inconclusive;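 note: 0% = DMSO alone and -100% = 100 µM tamoxifen; nearly all actives have a fitted effect of over 55% in size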). Summed up: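 Quantitative HTS in SH-SY5Y neuroblastoma cells, 40 hr treatment at 37 °C, ATP content by luciferase luminescence; AC50 from Hill fits.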
Experiment [19] can be described thus: Cell Viability - Mesenchymal (AID 546; active = well fitted curve in the direction sought with a large enough effect; an effect the other way counts as inactive or inconclusive;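 note: cells exposed to compound for 40 hours before reading; 0% = DMSO only and -100% = 100 µM tamoxifen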). Summed up:
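In this qHTS cytotoxicity format, glomerulus-derived human mesenchymal kidney cells received compound for 40 hr, then luciferase-based ATP quantitation. Concentration-response data were fitted with the Hill equation.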

Unmarked numbers belong to inactive results. Results filed as inconclusive are left out. Calls of active or inactive are those of the source. Unless noted, calls come from the whole dose curve; as a rule, active = well fitted curve in either direction with a large enough effect (not every such curve was filed as active); inconclusive = small, poorly fitted or top-dose-only effect, or another doubt; inactive = flat fitted curve, though single readings scatter.

Cytochrome P450 1A2 (Homo sapiens), sequence (P05177 whole entry, looked up): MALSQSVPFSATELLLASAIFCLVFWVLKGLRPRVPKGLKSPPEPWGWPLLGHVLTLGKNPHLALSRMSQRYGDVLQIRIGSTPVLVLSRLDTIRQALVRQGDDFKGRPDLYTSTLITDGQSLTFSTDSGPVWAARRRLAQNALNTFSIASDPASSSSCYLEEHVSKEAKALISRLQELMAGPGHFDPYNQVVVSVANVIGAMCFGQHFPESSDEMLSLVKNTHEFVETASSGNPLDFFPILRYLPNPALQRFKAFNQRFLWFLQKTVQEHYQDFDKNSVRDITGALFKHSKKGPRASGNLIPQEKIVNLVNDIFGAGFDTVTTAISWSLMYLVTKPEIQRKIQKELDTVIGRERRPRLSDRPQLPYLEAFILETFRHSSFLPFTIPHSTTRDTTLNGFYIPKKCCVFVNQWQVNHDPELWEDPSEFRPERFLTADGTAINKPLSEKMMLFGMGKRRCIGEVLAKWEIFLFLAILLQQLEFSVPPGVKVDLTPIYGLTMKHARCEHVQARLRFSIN
Glucocorticoid receptor (Homo sapiens), sequence (P04150 whole entry, looked up, the tested form may be a part): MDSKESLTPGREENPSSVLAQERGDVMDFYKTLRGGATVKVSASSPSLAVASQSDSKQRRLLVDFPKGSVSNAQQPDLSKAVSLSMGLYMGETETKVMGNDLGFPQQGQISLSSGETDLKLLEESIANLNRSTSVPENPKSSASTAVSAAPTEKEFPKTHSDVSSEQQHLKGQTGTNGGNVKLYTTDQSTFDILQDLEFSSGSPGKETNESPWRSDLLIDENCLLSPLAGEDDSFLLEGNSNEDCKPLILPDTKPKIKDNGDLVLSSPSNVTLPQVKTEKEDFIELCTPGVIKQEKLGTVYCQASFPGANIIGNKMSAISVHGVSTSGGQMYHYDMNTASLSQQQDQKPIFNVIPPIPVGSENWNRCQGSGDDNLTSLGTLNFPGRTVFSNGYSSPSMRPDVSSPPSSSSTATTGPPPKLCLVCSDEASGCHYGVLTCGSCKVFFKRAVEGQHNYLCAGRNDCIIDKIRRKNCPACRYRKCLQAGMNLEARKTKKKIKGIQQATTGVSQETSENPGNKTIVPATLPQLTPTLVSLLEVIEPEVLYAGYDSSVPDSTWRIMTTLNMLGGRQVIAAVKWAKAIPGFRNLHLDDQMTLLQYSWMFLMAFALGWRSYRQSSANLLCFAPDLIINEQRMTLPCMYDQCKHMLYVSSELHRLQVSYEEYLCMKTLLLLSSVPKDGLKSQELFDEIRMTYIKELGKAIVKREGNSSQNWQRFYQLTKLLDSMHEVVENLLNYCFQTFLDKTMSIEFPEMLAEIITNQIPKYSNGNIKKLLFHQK

Regarding `O=C(O)Cc1nn(Cc2ccc(Br)cc2F)c(=O)c2ccccc12`, the Potency in experiment [1] is 31.6 µM (active). The compound was called inactive in experiment [2].

As to `O=C(O)c1ccc(OCCn2ccnc2)cc1`, the call in experiment [3] and in experiment [5] was inactive. Further, the activity change, negative = inhibition in [4] is -10.7%. Besides, in experiment [6], the Potency was over 20.6 µM.

Take `O=C1NCCN1c1ncc([N+](=O)[O-])s1`: the compound was classed as inactive in experiment [3], in experiment [5] and in experiment [2]. Besides, the activity change, negative = inhibition in experiment [4] was -7.97%. In addition, the Potency in experiment [6] and in experiment [7] was over 20.6 µM each time.

For the compound `CCc1cn([C@H]2C[C@H](O)[C@@H](CO)O2)c(=O)[nH]c1=O`, the call in [3] and in experiment [5] was inactive. Besides, the activity change, negative = inhibition in [4] was 23.4%. In addition, in [6], the Potency is over 20.6 µM.

For the compound `CN(CCO)CC(O)Cn1cnc2c1c(=O)n(C)c(=O)n2C` (configuration not stated) (tested in a mixture with another compound), the result in experiment [3] and in experiment [5] was inactive. Also, in experiment [4], the activity change, negative = inhibition is -24.9%.

Regarding `OCc1ccccc1`, the Potency in [8], in experiment [9], in [10], in [11], in [12] and in experiment [13] was over 92 µM in each case. Also, the outcome in experiment [2] and in [19] was inactive. Also, the activity change, negative = cytotoxicity in [14] was 4.71%; in experiment [15], 7.44%. Also, the Potency entry in [16], in experiment [17] and in experiment [18] was “inactive” each time.

`CC(=O)Oc1cc(C(F)(F)F)ccc1C(=O)O`: in experiment [1], the Potency result was “inactive”. Besides, in experiment [4], the activity change, negative = inhibition was 27.2%. Moreover, the outcome in experiment [5] and in experiment [2] was inactive. Besides, the Potency in experiment [6] and in [7] was over 20.6 µM in each case.

As to `N[C@@H](Cc1cc(I)c(Oc2ccc(O)c(I)c2)c(I)c1)C(=O)O`, the outcome in experiment [3] and in [5] was inactive. In addition, the activity change, negative = inhibition in [4] is 7.62%. Further, in [6], the Potency is over 20.6 µM.

Take `CN1C(=O)OC(C)(C)C1=O`: the compound was classed as inactive in [3] and in [2]. In experiment [1], the Potency entry was “inactive”. The activity change, negative = inhibition in experiment [4] was -1.31%. Besides, the Potency in experiment [6] and in [7] was over 20.6 µM each time.

For the compound `CCCC(CCC)C(=O)OC1C[C@H]2CC[C@@H](C1)[N+]2(C)C` (some centres not stated), the compound was called inactive in [3] and in [5]. Moreover, the activity change, negative = inhibition in [4] is -90.3% (active).

For `Cc1cccc(C)c1NC(=O)C1CCCCN1C` (configuration not stated), the compound was classed as inactive in experiment [3] and in experiment [5]. The activity change, negative = inhibition in experiment [4] is -26%. In experiment [6], the Potency was over 20.6 µM.

Turning to `Oc1ccc(/C=C/c2cc(O)cc(O)c2)cc1`, the outcome in [3], in experiment [5], in experiment [2] and in experiment [19] was inactive. For the same compound, the Potency in [8] was over 92 µM; in experiment [9], over 92 µM; in experiment [10], 52.8 µM; in [11] it was over 92 µM; in experiment [12], over 92 µM; in experiment [13], over 92 µM. Also, the Potency in experiment [15] and in [17] was 31.6 µM (active) throughout. The Potency result in experiment [16] and in [18] was “inactive” in each case.

Turning to `CCCCC(=O)O[C@H]1CC[C@H]2[C@@H]3CCc4cc(O)ccc4[C@H]3CC[C@]12C`, the compound was called inactive in experiment [3] and in [5]. Besides, the Potency in [6] was over 20.6 µM.
